# In PubChem BioAssay AID1851 (National Center for Advancing Translational Sciences (NCATS), 2009):
# Where “and” joins values, the source holds several entries; their conditions need not be identical. Equal values may be shown once. The whole screen tested about 16,000 compounds, of which about 5,800 (36%) were called active. Roughly 23% stayed inconclusive and do not appear here. Calls follow the shape of the dose curve; as a rule, active = well fitted curve in the direction sought with a large enough effect; inconclusive = small, poorly fitted or top-dose-only effect, or effect the other way; inactive = no such curve, though single readings can be large or run the other way. The list shows a part of the results. Some compounds were tested as several samples or in several runs, with calls that do not always agree.
# Biological target: Cytochrome P450 2C19 (Homo sapiens) (UniProt P33261)
# Sequence (P33261 whole entry, looked up): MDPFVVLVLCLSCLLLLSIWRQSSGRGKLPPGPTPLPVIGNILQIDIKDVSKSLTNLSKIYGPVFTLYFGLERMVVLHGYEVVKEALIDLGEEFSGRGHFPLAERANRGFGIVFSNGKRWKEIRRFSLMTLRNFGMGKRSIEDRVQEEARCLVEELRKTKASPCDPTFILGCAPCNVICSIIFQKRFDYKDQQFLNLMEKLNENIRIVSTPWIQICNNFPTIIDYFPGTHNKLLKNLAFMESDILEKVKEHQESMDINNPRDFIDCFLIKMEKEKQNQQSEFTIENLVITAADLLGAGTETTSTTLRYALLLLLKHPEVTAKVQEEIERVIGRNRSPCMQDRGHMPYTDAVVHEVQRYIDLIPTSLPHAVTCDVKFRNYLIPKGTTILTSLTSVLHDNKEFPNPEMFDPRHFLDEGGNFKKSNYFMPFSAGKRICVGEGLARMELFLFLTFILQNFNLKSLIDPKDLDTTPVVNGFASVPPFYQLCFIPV
# Experiment: Cytochrome panel assay with activity outcomes
# Details: recombinant CYP, pro-luciferin dealkylation, luminescence, p450-cyp2c19; series mostly up to 57.1 µM; activity, negative = inhibition: at the top concentration
# % is scaled to controls: 0 for no effect and ±100 for the full control effect.
Structure (SMILES),"activity, negative = inhibition",AC50
CN1CC[C@@]2(CCCN(C(=O)c3ccco3)C2)C1,7.21% (inactive),
CN(C)CC/C=C1\c2ccccc2Sc2ccc(Cl)cc21,-17.3% [at 11.4 µM] (inactive),
COc1ccc(C(=O)NC2CC3CCCC(C2)N3CC(C)C)cc1OC (stereo not given),-7.42% (inactive),
Cc1ccc(N2C(=O)/C(=C/c3ccc(CN(CCC#N)S(C)(=O)=O)o3)C(=O)NC2=S)cc1C,,10 µM (active)
Nc1ccccc1O.O.O=C(O)[C@H]1[O][Sb][O][C@H]1C(=O)O,16.1% [at 11.4 µM] (inactive),
COC[C@H]1OC(=O)c2coc3c2[C@@]1(C)C1=C(C3=O)[C@H]2CCC(=O)[C@@]2(C)C[C@H]1OC(C)=O,-4.95% (inactive),
C[C@@H]1Cc2cc3c(cc2C(c2ccc(N)cc2)=NN1)OCO3,,2 µM (active)
O=c1[nH]cnc2[nH]cc(CN3CCCCC3)c12,39.9% [at 11.4 µM] (inactive),
CN(C)[C@H]1C(=O)C(C(N)=O)=C(O)[C@]2(O)C(=O)C3=C(O)c4c(O)cccc4[C@@](C)(O)[C@H]3C[C@@H]12,20.2% [at 25.6 µM] (inactive),
C[C@H](N)[C@@H](O)c1ccccc1,20.9% [at 25.6 µM] (inactive),
CO[C@H]1[C@H](O)[C@H](O[C@@H]2[C@H](Oc3cccc4c(O)c5c(=O)oc6ccc(C)c7c(=O)oc(c34)c5c67)O[C@@H](C)[C@H](O)[C@H]2O)O[C@@H](C)[C@@H]1O,22.4% [at 11.4 µM] (inactive),
CC(=O)NCCc1c[nH]c2ccccc12,,10 µM (active)
C(=NC12CN3CN(CN(C3)C1)C2)c1cccs1,-36.5% (inactive),
C[C@@]12C=CC(=O)C=C1CC[C@@H]1C2=CC[C@]2(C)[C@@H]1CC[C@H]2C(=O)CN1CCN(c2cc(N3CCCC3)nc(N3CCCC3)n2)CC1,-31% (inactive),
COc1cc(C(=O)OC2C[C@H]3CC[C@@H](C2)N3C)ccc1O (stereo not given in full),-26.6% [at 25.6 µM] (inactive),
COc1ccc2c(c1OC)C(=O)O[C@H]2[C@H]1c2cc3c(cc2CCN1C)OCO3,,1.26 µM (active)
N=C(N)SCc1ccc(Cl)c2ccccc12 (tested in a mixture with another compound),-27.8% [at 11.4 µM] (inactive) and -26.6% [at 11.4 µM] (inactive),
C[C@@]12CC(=O)[C@H]3[C@@H](CCC4=CC(=O)CC[C@]43C)[C@H]1CCC2=O,-3.49% [at 25.6 µM] (inactive),
CC(C)CCC1(CCN)C(=O)NC(=O)NC1=O,5.97% [at 11.4 µM] (inactive),
N[C@@H](CCCCP(=O)(O)O)C(=O)O,-26.8% (inactive),
C[C@]12CC[C@H]3c4ccc(O)cc4CC[C@@H]3[C@H]1CC[C@@H]2OP(=O)(O)O,34.7% [at 11.4 µM] (inactive),
N[C@H](C(=O)O)c1cc(=O)[nH]o1,-5.58% (inactive),
Cc1nc2ccccc2c(=O)n1-n1cnnc1,-6.22% (inactive),

Structure (SMILES),"activity, negative = inhibition",AC50
N#C/C(=C\c1ccc(O)c(O)c1)C(N)=S,,inactive and 25.1 µM (active)
Cc1ccc(NC(=[OH+])c2cc3ccccc3cc2O)c(C)c1.Cc1ccc(NC(=[OH+])c2cc3ccccc3cc2O)c(C)c1.[Ni],,2 µM (active)
CC(=O)c1c(O)c(C)c(O)c(Cc2c(O)c3c(c(C(=O)/C=C\c4ccccc4)c2O)OC(C)(C)C=C3)c1O,3.98% (inactive),
CCCCn1c(O)c(C=NCCN2CCCCC2)c(=O)[nH]c1=O,-13.8% (inactive),
COc1ccccc1CN1CC[C@@]2(CCCN(C(=O)Oc3ccccc3)C2)C1,-33.4% (inactive),
C=Cn1ccnc1P(=S)(c1nccn1C=C)C1CCCCC1,,3.55 µM (active)
C[C@@H]1O[C@@H](O[C@H]2C[C@@H](O)[C@@]3(CO)[C@H]4[C@H](O)C[C@]5(C)[C@@H](C6=CC(=O)OC6)CC[C@]5(O)[C@H]4CC[C@@]3(O)C2)[C@@H](O)[C@H](O)[C@H]1O,30.3% [at 11.4 µM] (inactive),
NNC(N)=O,27.4% (inactive),
COC(=O)c1[nH]c2ccc(Br)cc2c1NC(=O)Oc1ccccc1,,11.2 µM (active)
CN(C)[C@@H]1C(=O)C(C(N)=O)=C(O)[C@]2(O)C(=O)C3=C(O)c4c(O)cccc4[C@](C)(O)[C@H]3C[C@@H]12,-41.8% [at 11.4 µM] (inactive),
COCC(=O)N1CCC2(CCCN(Cc3ccncc3)C2)CC1,-34.1% (inactive),
S=P(C1CCCCC1)(C1CCCCC1)[C@H](c1cccnc1)N1CCCC1,,1.26 µM (active)
c1cnc(N2CCC3(CCNCC3)CC2)nc1,-11.8% (inactive),
CC(C)[C@H](CO)Nc1nc(Nc2cccc(Cl)c2)c2ncn(C(C)C)c2n1,,inactive
O=[As](O)(O)c1ccc(NCc2ccccc2)cc1,1.27% [at 11.4 µM] (inactive),
O=C(O)[C@@H](O)[C@@H](O)[C@@H]1[O][Sb][O][C@@H]1CO,21.2% [at 11.4 µM] (inactive),
COc1cc(CNC(=O)CCCC/C=C\C(C)C)ccc1O,,inactive and 6.31 µM (active)
c1ccc(CCN2CCCCCC2)nc1,38.1% [at 11.4 µM] (inactive),
CC(=O)OCC1=C(C(=O)[O-])N2C(=O)[C@@H](NC(=O)CCC[C@@H](N)C(=O)[O-])[C@@H]2SC1.[Zn+2],-15.5% (inactive),
c1cncc([C@@H]2CCCCN2)c1,,inactive and 2 µM (active)
FC(F)(F)c1nc2ccc(SSc3ccc4nc(C(F)(F)F)[nH]c4c3)cc2[nH]1,,5.01 µM (active)
C=CCN1CC[C@@]23c4c5ccc(O)c4O[C@H]2/C(=N\N=C2/CC[C@@]4(O)[C@H]6Cc7ccc(O)c8c7[C@@]4(CCN6CC=C)[C@@H]2O8)CC[C@]3(O)[C@@H]1C5,,inactive
CC[C@@H](CO)Nc1nc(NCc2ccccc2)c2ncn(C(C)C)c2n1,,inactive

Structure (SMILES),"activity, negative = inhibition",AC50
CC1=C2[C@@H]3OC(=O)[C@@H](C)[C@@H]3CC[C@]2(C)C=CC1=O,-26.3% [at 25.6 µM] (inactive),
C#CCN[C@@H](C)Cc1ccccc1,12.5% (inactive),
C[N+]1(C)[C@@H]2CC(OC(=O)[C@@H](CO)c3ccccc3)C[C@@H]1[C@H]1O[C@H]12 (stereo not given in full),26.7% [at 11.4 µM] (inactive),
O=C1CCCCCC1C1(O)C(=O)Nc2ccc(Br)cc21 (stereo not given),,4.47 µM (active)
O=C(O)C[C@H]1NCc2cc3ccccc3nc21,22.2% [at 11.4 µM] (inactive),
CCC1=C(C[C@H]2NCCc3ccccc32)C[C@@H]2c3cc(OC)c(OC)cc3CCN2C1,-23.2% [at 11.4 µM] (inactive),
C=CCN1CC[C@]23c4c5ccc(O)c4O[C@@H]2/C(=N/NC(=O)c2ccccc2)CC[C@@]3(O)[C@H]1C5,-19.2% (inactive),
COC(=O)N1CCC2(CCN(CC(C)C)CC2)CC1,-27.3% (inactive),
COc1cc2c3cc1Oc1cc(ccc1O)C[C@@H]1c4c(cc(OC)c(O)c4Oc4cccc(c4)C[C@H]3N(C)CC2)CC[N+]1(C)C,1.07% [at 25.6 µM] (inactive),
NC(=O)c1ccc(-c2nc(-c3ccc4c(c3)OCO4)c(-c3ccccn3)[nH]2)cc1,,2.51 µM (active)
Cc1sc2ccccc2c1CC1=NCCN1,-17.4% (inactive),
CCOP(=O)(OCC)C(NC(C)=O)C(Cl)(Cl)Cl (stereo not given),-27% (inactive),
CC(C(=O)c1c[nH]c2ccccc12)N1CCSCC1 (stereo not given),,8.91 µM (active)
Cc1cc(NC(=O)CCC(=O)N2CCC3(CC2)OCCO3)no1,17.5% (inactive),
O=C(C[n+]1ccc2ccccc2c1)c1ccc2ccc3ccccc3c2c1,1.57% [at 11.4 µM] (inactive),
c1ccc2c(c1)-c1ccccc1C2N1CC2CCC(CC2)C1,-44.5% [at 11.4 µM] (inactive),
CCN(CC)CCn1ncc2c(N)ncnc21,-2.72% [at 11.4 µM] (inactive),
CCCN(CCC)C1Cc2cc(OC)c(OC)cc2C1,,inactive
CCCCCCCCCCCCCC(=O)O[C@H]1[C@@H](C)[C@@]2(O)[C@@H](C=C(CO)C[C@]3(O)C(=O)C(C)=C[C@@H]23)C2C(C)(C)[C@]21OC(C)=O (stereo not given in full),-27% (inactive),
CCCC(=O)Nc1ccc(N2CCN(CC)CC2)c(Cl)c1,-15.6% (inactive),
N[C@@H](Cn1ccc(=O)n(Cc2ccc(C(=O)O)cc2)c1=O)C(=O)O,-42.7% (inactive),
COc1ccc(OCC(=O)Nc2ccc(Cl)cc2C(=O)c2ccccc2)cc1,,1 µM (active)
N=C(N)c1ccc(-c2ccc(-c3ccc(C(=N)N)cc3)o2)cc1,37% [at 11.4 µM] (inactive),

Structure (SMILES),"activity, negative = inhibition",AC50
C=C(CC1(CNP(=O)(c2ccccc2)c2ccccc2)CC1)c1ccccc1,-61.1% (inactive),
Nc1nc(OCc2ccccc2)c2[nH]cnc2n1,,6.31 µM (active)
CN(C)CCC(=O)[C@@]1(O)CC[C@H]2[C@H]3CC=C4C[C@@H](O)CC[C@]4(C)[C@H]3CC[C@]21C,13.6% [at 11.4 µM] (inactive),
O=C(O)/C=C\c1ccc[c]([Sb](=[O])([OH])[OH])c1,-11.2% [at 11.4 µM] (inactive),
CC[C@H]1CN2CCc3cc(OC)c(OC)cc3[C@H]2C[C@@H]1C[C@H]1NCCc2c1[nH]c1ccc(O)cc21,34.7% [at 11.4 µM] (inactive),
CCCCCC[C@H]1C(=O)O[C@H](C)[C@H](NC(=O)c2cccc(NC=O)c2O)C(=O)O[C@@H](C)[C@H]1OC(=O)CC(C)C,-28% [at 25.6 µM] (inactive),
CCCN1CCO[C@@H]2c3cc(O)ccc3OC[C@H]21,-29.4% (inactive),
O=C(Oc1ccccc1)N1CCC[C@@]2(CCN(C(c3ccccc3)c3ccccc3)C2)C1,-38.5% (inactive),
C=CCN1C[C@H](C)N([C@H](c2ccc(C(=O)N(CC)CC)cc2)c2cccc(O)c2)C[C@H]1C,-25% (inactive),
C[N+](C)(C)[C@H](Cc1c[nH]c(=S)[nH]1)C(=O)O,-22.8% [at 11.4 µM] (inactive),
O=C(Oc1ccc(S(=O)(=O)F)cc1F)c1ccccc1Cl,11.2% [at 11.4 µM] (inactive),
O=C(c1ccccc1F)c1cn(CC(=O)N2CCOCC2)c2ccccc12,,10 µM (active)
O=C(O)[C@H]1C[C@@H]1[C@H](NP(=O)(c1ccccc1)c1ccccc1)c1ccccc1,-17.6% (inactive),
COc1cc2c(cc1OC)[C@@]13CCN4C=C5CCO[C@H]6CC(=O)N2[C@@H]1[C@@H]6[C@H]5C[C@H]43,32% [at 11.4 µM] (inactive),
N[C@@H]1C=CC=C(C(=O)O)C1,26.3% (inactive),
CCCN[C@@H]1CCc2c(OC)cccc2[C@@H]1C,-33.5% (inactive),
c1ccc(C2CC2)c(OCC2=NCCN2)c1,-31.6% (inactive),
C[N+]12CCC(CC1)[C@@H](OC(=O)C(O)(c1ccccc1)c1ccccc1)C2,-15.4% [at 25.6 µM] (inactive),
C[C@H]1CN(C2CCC(C#N)(c3ccc(F)cc3)CC2)CC[C@@]1(C(=O)O)c1ccccc1 (stereo not given in full),-32.5% [at 25.6 µM] (inactive),
c1ccc2c([C@@H]3CCN(CCN4CCOCC4)C3)c[nH]c2c1,23.2% [at 11.4 µM] (inactive),
O=C1CCCN1CC#CCN1CCCC1,,inactive and 158 nM (active)
